# Source: publication PMC8384837, “Expanding the binding specificity for RNA recognition by a PUF domain”
# Assays:
# Assay in all cases: yeast three-hybrid, YBZ-1, SC-Leu-His + 0.5 mM 3-AT, 4 days
# Details in all cases: tags: N-Gal4 AD-HA kept; label: inside an RPR1-promoter hybrid RNA with tandem MS2 sites; ssRNA
# PUM1 PUF domain R6-RWW = molecular target: T1, PUM1 PUF domain R6-RWW (Homo sapiens, UniProt Q14671 828-1176, N1043R;Y1044W;Q1047W)
# T1 sequence: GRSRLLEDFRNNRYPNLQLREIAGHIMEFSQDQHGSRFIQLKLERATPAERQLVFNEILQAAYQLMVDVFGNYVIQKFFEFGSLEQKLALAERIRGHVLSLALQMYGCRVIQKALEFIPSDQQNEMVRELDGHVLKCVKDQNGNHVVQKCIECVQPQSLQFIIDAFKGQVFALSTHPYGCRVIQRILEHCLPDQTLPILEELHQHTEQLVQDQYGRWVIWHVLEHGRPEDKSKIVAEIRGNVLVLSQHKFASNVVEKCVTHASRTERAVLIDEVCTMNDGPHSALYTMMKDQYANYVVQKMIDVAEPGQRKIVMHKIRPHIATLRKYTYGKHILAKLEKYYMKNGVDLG
# Method in brief: (§1)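 Pumilio-1 PUF domain libraries, randomized at the three base-contacting residues of each repeat, were co-expressed with matching RNA elements from a centromeric plasmid in strain YBZ-1, which carries a LexA–MS2 coat fusion and a HIS3 reporter. Transformants grew for four days on SC-Leu (input) or on SC-Leu-His + 0.5 mM 3-AT (selection), and the repeat regions were PCR-amplified and Illumina-sequenced. The interaction score is the log change in variant frequency from input to selection. That logarithm is base 2, with a pseudocount of 1 where a variant was absent.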
# PUM1 PUF domain R3-LYT = PUM1 PUF domain R3-LYT (Homo sapiens, UniProt Q14671 828-1176, C935L;R936Y;Q939T)
# Method in brief: as §1
# PUM1 PUF domain R1-KRS = PUM1 PUF domain R1-KRS (Homo sapiens, UniProt Q14671 828-1176, S863K;Q867S)
# Method in brief: as §1
# PUM1 PUF domain R3-LNA = PUM1 PUF domain R3-LNA (Homo sapiens, UniProt Q14671 828-1176, C935L;R936N;Q939A)
# Method in brief: as §1
# PUM1 PUF domain R3-KSS = PUM1 PUF domain R3-KSS (Homo sapiens, UniProt Q14671 828-1176, C935K;R936S;Q939S)
# Method in brief: as §1
# PUM1 PUF domain R5-NGS = PUM1 PUF domain R5-NGS (Homo sapiens, UniProt Q14671 828-1176, C1007N;R1008G;Q1011S)
# Method in brief: as §1
# PUM1 PUF domain R8-QFP = PUM1 PUF domain R8-QFP (Homo sapiens, UniProt Q14671 828-1176, N1122Q;Y1123F;Q1126P)
# Method in brief: as §1
# PUM1 PUF domain R1-SRE = PUM1 PUF domain R1-SRE (Homo sapiens, UniProt Q14671 828-1176, Q867E)
# Method in brief: as §1
# PUM1 PUF domain R1-RIM = PUM1 PUF domain R1-RIM (Homo sapiens, UniProt Q14671 828-1176, S863R;R864I;Q867M)
# Method in brief: as §1
# PUM1 PUF domain R2-SWR = PUM1 PUF domain R2-SWR (Homo sapiens, UniProt Q14671 828-1176, N899S;Y900W;Q903R)
# Method in brief: as §1
# PUM1 PUF domain R2-SWR, sequence (Q14671 828-1176 N899S/Y900W/Q903R): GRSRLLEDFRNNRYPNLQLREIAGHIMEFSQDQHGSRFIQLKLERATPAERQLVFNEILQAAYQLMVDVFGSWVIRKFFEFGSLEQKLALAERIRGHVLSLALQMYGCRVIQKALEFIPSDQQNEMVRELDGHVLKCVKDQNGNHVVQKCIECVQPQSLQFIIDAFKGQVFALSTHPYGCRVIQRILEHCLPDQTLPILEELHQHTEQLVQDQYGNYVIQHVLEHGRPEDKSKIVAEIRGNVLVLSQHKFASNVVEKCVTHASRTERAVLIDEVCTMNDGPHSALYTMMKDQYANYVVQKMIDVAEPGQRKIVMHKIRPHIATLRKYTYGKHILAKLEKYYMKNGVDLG
# PUM1 PUF domain R5-NGS, sequence (Q14671 828-1176 C1007N/R1008G/Q1011S): as the sequence (Q14671 828-1176 N899S/Y900W/Q903R) above, with S72N, W73Y, R76Q, C180N, R181G, Q184S counted along it
sequence,measurement,setting,value
GGCUAGAACUAGUGGAUCCCCCGGCGCCCGGCGGCUCGAGCCCGGGUAAGUGUAAAUAGUCUGCAUGCCGCCGGGCGCCAUGCCUGCAGGUCGACUCUAGAAAACAUG,binding signal,PUM1 PUF domain R6-RWW,4.3 log2 enrichment (interaction score)
same,binding signal,PUM1 PUF domain R3-LYT,3.3 log2 enrichment (interaction score)
GGCUAGAACUAGUGGAUCCCCCGGCGCCCGGCGGCUCGAGCCCGGGUAAGUGUAAAUCGUCUGCAUGCCGCCGGGCGCCAUGCCUGCAGGUCGACUCUAGAAAACAUG,binding signal,PUM1 PUF domain R1-KRS,5.16 log2 enrichment (interaction score)
GGCUAGAACUAGUGGAUCCCCCGGCGCCCGGCGGCUCGAGCCCGGGUAAGUGUAAUUAGUCUGCAUGCCGCCGGGCGCCAUGCCUGCAGGUCGACUCUAGAAAACAUG,binding signal,PUM1 PUF domain R3-LNA,2.71 log2 enrichment (interaction score)
same,binding signal,PUM1 PUF domain R3-KSS,2.98 log2 enrichment (interaction score)
same,binding signal,PUM1 PUF domain R3-LYT,5.26 log2 enrichment (interaction score)
GGCUAGAACUAGUGGAUCCCCCGGCGCCCGGCGGCUCGAGCCCGGGUAAGUGUUAAUAGUCUGCAUGCCGCCGGGCGCCAUGCCUGCAGGUCGACUCUAGAAAACAUG,binding signal,PUM1 PUF domain R5-NGS,4.12 log2 enrichment (interaction score)
GGCUAGAACUAGUGGAUCCCCCGGCGCCCGGCGGCUCGAGCCCGGGUAAGCGUAAAUAGUCUGCAUGCCGCCGGGCGCCAUGCCUGCAGGUCGACUCUAGAAAACAUG,binding signal,PUM1 PUF domain R8-QFP,4.49 log2 enrichment (interaction score)
GGCUAGAACUAGUGGAUCCCCCGGCGCCCGGCGGCUCGAGCCCGGGUAAGUGUAAAUGGUCUGCAUGCCGCCGGGCGCCAUGCCUGCAGGUCGACUCUAGAAAACAUG,binding signal,PUM1 PUF domain R1-SRE,4.42 log2 enrichment (interaction score)
same,binding signal,PUM1 PUF domain R1-KRS,2.96 log2 enrichment (interaction score)
GGCUAGAACUAGUGGAUCCCCCGGCGCCCGGCGGCUCGAGCCCGGGUAAGUGUAAAUUGUCUGCAUGCCGCCGGGCGCCAUGCCUGCAGGUCGACUCUAGAAAACAUG,binding signal,PUM1 PUF domain R1-RIM,3.48 log2 enrichment (interaction score)
same,binding signal,PUM1 PUF domain R1-KRS,4.93 log2 enrichment (interaction score)
GGCUAGAACUAGUGGAUCCCCCGGCGCCCGGCGGCUCGAGCCCGGGUAAGUGUAAGUAGUCUGCAUGCCGCCGGGCGCCAUGCCUGCAGGUCGACUCUAGAAAACAUG,binding signal,PUM1 PUF domain R3-LNA,3.41 log2 enrichment (interaction score)
GGCUAGAACUAGUGGAUCCCCCGGCGCCCGGCGGCUCGAGCCCGGGUAAGUGUAAACAGUCUGCAUGCCGCCGGGCGCCAUGCCUGCAGGUCGACUCUAGAAAACAUG,binding signal,PUM1 PUF domain R2-SWR,4.79 log2 enrichment (interaction score)
